Data reported in PubChem BioAssay AID434970 (Sanford-Burnham Center for Chemical Genomics, 2010).
The campaign covered roughly 11,000 compounds. About 310 (2.8%) were called active. Cut-off read from the data, not from the text of the source: active = activity change below about -85%; inactive = the rest. What follows is part of a selection rich in actives, with near analogues and random picks from the rest.

system: intestinal alkaline phosphatase [Mus musculus]; assay: activators of mouse IAP, confirmation, biochemical, luminescence, single concentration (AID 434970); conditions: purified mouse IAP, CDP-Star luminescence, 30 min, at 10 µM; activation factor: measured here: IAP activation factor, stronger effect = higher value; activity change, negative = activation: stronger effect = lower value

Row | SMILES | activation factor | activity change, negative = activation
1 | O=C(CCCOc1ccccc1)Nc1nnc(C2CCCO2)s1 (configuration not stated) | 1.01 | -1.15% (inactive)
2 | Cc1ccc(C(=O)NC(Cc2ccc(C(C)(C)C)cc2)C(=O)O)cc1 (configuration not stated) | 1.03 | -3.5% (inactive)
3 | CCCNC(=O)c1ccc(SC)cc1OC | 0.92 | 8% (inactive)
4 | COc1ccc(C2CC(c3ccccc3F)=NN2c2ccc(S(N)(=O)=O)cc2)cc1 (configuration not stated) | 2.13 | -113% (active)
5 | C[C@H](CO)N1C[C@H](C)[C@@H](CN(C)S(=O)(=O)c2cccs2)Oc2ccc(NC(=O)Nc3ccccc3)cc2C1=O | 2.52 | -152% (active)
6 | Cc1ccc(C)c(N(C)C(=O)c2coc(=O)c3ccccc23)c1 | 0.967 | 3.3% (inactive)
7 | Cc1cc(C)cc(NC(=O)Nc2ccc(N3CCCCC3)cc2)c1 | 1.16 | -15.9% (inactive)
8 | CC(CCc1ccccc1)NC(=O)c1ccncc1 (configuration not stated) | 0.938 | 6.2% (inactive)
9 | Cc1ccc(S(=O)(=O)N(C)C)cc1NC(=S)NC(C)CCCC(C)C (configuration not stated) | 1.26 | -26.2% (inactive)
10 | O=C(NCCN1CCN(Cc2ccccc2)CC1)Nc1cc(Cl)cc(Cl)c1 | 1.43 | -42.5% (inactive)
11 | C[C@@H]1CN([C@@H](C)CO)C(=O)Cc2cc(NC(=O)Nc3cccc4ccccc34)ccc2O[C@@H]1CN(C)Cc1ccc(C(F)(F)F)cc1 | 1.75 | -75% (inactive)
12 | Cc1ccc(C2=NN3C(C(=O)c4ccccc4)Oc4ccccc4C3C2)cc1 (configuration not stated) | 0.916 | 8.35% (inactive)
13 | CCOC(=O)C1CCCN(C(=O)Cc2ccc(OC)c(OC)c2)C1 (configuration not stated) | 1 | -0.35% (inactive)
14 | O=C(NCc1ccccc1)NC1CC2CCC(C1)N2Cc1ccco1 (configuration not stated) | 1.08 | -7.85% (inactive)
15 | CC(C)[C@@H](CO)N(C)S(=O)(=O)c1ccccc1Br | 1.01 | -0.85% (inactive)
16 | COc1ccc(NC(=O)Nc2ccc3c(c2)C(=O)N([C@H](C)CO)C[C@H](C)[C@@H](CN(C)C(=O)Nc2ccc(OC)cc2)O3)cc1 | 1.6 | -60% (inactive)
17 | C[C@H](CO)N1C[C@H](C)[C@@H](CN(C)C(=O)Nc2ccc3c(c2)OCO3)Oc2ccc(NC(=O)Nc3ccc4c(c3)OCO4)cc2C1=O | 1.75 | -74.9% (inactive)
18 | FC(F)(F)c1nnc2sc(-c3cccs3)nn12 | 0.967 | 3.3% (inactive)
19 | COc1ccc(NC(=O)N2CCCC2C(=O)Nc2ccc(C)c(Cl)c2)cc1 (configuration not stated) | 1.12 | -12.4% (inactive)

Row | SMILES | activation factor | activity change, negative = activation
20 | O=C(Nc1cccc(-c2cccc(F)c2)c1)C1CCN(C2CCC2)CC1 | 2.55 | -155% (active)
21 | O=C(Cc1c[nH]c2ccccc12)Nc1nc2ccccc2[nH]1 | 0.845 | 15.5% (inactive)
22 | O=C(Nc1ccc(F)cc1F)Nc1csc2ccccc12 | 1.77 | -77.3% (inactive)
23 | COc1ccc(C2/C=C\CN(C(=O)OCC3c4ccccc4-c4ccccc43)CC(=O)N2Cc2cccc(F)c2)cc1 (configuration not stated) | 1.1 | -10.4% (inactive)
24 | O=C(Nc1cccc(S(=O)(=O)N2CCCCC2)c1)Nc1ccc(Cl)cc1Cl | 4.41 | -341% (active)
25 | C/C(=N\OCC(=O)N/N=C/c1ccccc1O)c1cccs1 | 1.01 | -1.25% (inactive)
26 | COC(=O)c1ccc(NC(=O)Nc2ccc(F)c(Cl)c2)cc1 | 1.86 | -86.3% (inactive)
27 | CC(C)C(=O)Nc1cccc(C(=O)Nc2ccc3c(c2)OCO3)c1 | 0.972 | 2.8% (inactive)
28 | CC(/C=N/n1cnnc1)=C\c1ccccc1 | 1.02 | -1.9% (inactive)
29 | O=C(C[C@H]1C[C@H](C(=O)N2CCCCC2)[C@@]2(CCc3ccccc3)c3[nH]c4ccc(Cl)cc4c3CCN2C1=O)NCc1cccc(C(F)(F)F)c1 | 1.15 | -15% (inactive)
30 | CC1(C)N=C(N)NC(Nc2ccccc2)=N1 | 1.04 | -4% (inactive)
31 | O=C(Nc1cnn(Cc2ccccc2)c1)NC12CC3CC(CC(C3)C1)C2 | 2.05 | -105% (active)
32 | COc1cc(O)c2c(c1)OC(C)(C)CC2=O | 1.08 | -7.6% (inactive)
33 | CCN(C1CCCCC1)S(=O)(=O)c1cc(C)ccc1OC | 1.04 | -4.35% (inactive)
34 | CCn1c(CNc2ccc(OC)cc2)nnc1SCC(=O)Nc1ccc(F)cc1 | 1.08 | -7.7% (inactive)
35 | C#CCOCCOCCOCCNc1nc(N2CCN(C(=O)CCCCCCCCCCNC(=O)[C@@H](CCSC)n3cc(CCO)nn3)CC2)nc(N2CCN(C(=O)CCCCCCCCCCNC(=O)[C@H]([C@@H](C)CC)n3cc(CCCCCN)nn3)CC2)n1 | 7.35 | -635% (active)
36 | O=C(Cn1cnc2c(NCc3ccccc3)ncnc21)NCc1ccccc1 | 0.932 | 6.8% (inactive)
37 | CCc1ccc(NC(=O)C2CCN(S(=O)(=O)c3ccc4c(c3)CC(C)N4C(C)=O)CC2)cc1 (configuration not stated) | 1.49 | -48.7% (inactive)
38 | COc1ccc(Cl)cc1N1C(=O)[C@@H]2C(c3cccc(OC)c3OC)=NO[C@@H]2C1=O | 1 | 0.05% (inactive)

Row | SMILES | activation factor | activity change, negative = activation
39 | Cc1onc(-c2ccccc2)c1CNC(=O)Nc1cccc(Cl)c1 | 2.33 | -133% (active)
40 | Cc1ccc(CNC(=O)COC(=O)c2c(C)noc2C)cc1 | 0.891 | 10.9% (inactive)
41 | Cc1cc(NC(=O)Cn2c(=O)c3c(ncn3CC(C)C)n(Cc3ccccc3)c2=O)no1 | 1.09 | -9.3% (inactive)
42 | CC(=O)NC1CC2CCCC(C1)N2CC(=O)Nc1ccccc1 (configuration not stated) | 1.09 | -9.05% (inactive)
43 | FC(F)Oc1ccc(NC(=S)NC2CCSc3ccccc32)cc1 (configuration not stated) | 2.75 | -175% (active)
44 | COc1ccc(C2CC(c3ccccc3Cl)=NN2c2ccc(S(N)(=O)=O)cc2)cc1 (configuration not stated) | 2.18 | -118% (active)
45 | O=C(NCCCCc1ccccc1)Nc1cccc(F)c1 | 2.29 | -129% (active)
46 | COc1ccc2c(CC(=O)OCC(=O)N3CCc4ccccc43)coc2c1 | 0.935 | 6.5% (inactive)
47 | COc1ccc(C2=NOC(Cn3nc(-c4ccccc4)cc3C(=O)NCc3cccs3)C2)cc1 (configuration not stated) | 1.82 | -81.5% (inactive)
48 | O=C(c1ccco1)N1CCN(C(=O)C2CCN(S(=O)(=O)c3cnc[nH]3)CC2)CC1 | 0.909 | 9.15% (inactive)
49 | CCOc1ccc(-c2cc(CCCC(=O)NCCc3ccccc3)no2)cc1 | 1.07 | -6.9% (inactive)
50 | O=C(O)CC(c1cccc(Cl)c1)n1cccc1 (configuration not stated) | 0.964 | 3.65% (inactive)
51 | O=C(O)C1C2C=CC(O2)C1C(=O)NCCC1=CCCCC1 (configuration not stated) | 1.12 | -12.2% (inactive)
52 | COc1ccc2[nH]c3c(c2c1)CCN1C(=O)C(CC(=O)NCc2cccc(C(F)(F)F)c2)C[C@H](C(=O)N2CCOCC2)[C@@]31C (some centres not stated) | 1.08 | -8.45% (inactive)
53 | Cc1ccc(NC(=S)NC2CCSc3ccccc32)cc1C (configuration not stated) | 2.71 | -172% (active)
54 | O=C(CCN1C(=O)c2ccccc2C1=O)NC(=S)Nc1cccc(Cl)c1 | 0.956 | 4.4% (inactive)
55 | CC[C@]12c3[nH]c4cc(-c5ccco5)ccc4c3CCN1C(=O)[C@@H](CC(=O)NCC13CC4CC(CC(C4)C1)C3)C[C@@H]2C(=O)N1CCN(C(=O)C2CC2)CC1 | 0.989 | 1.05% (inactive)
56 | CC(=O)c1ccc(NC(=O)N2CCN(c3cccc(Cl)c3)CC2)cc1 | 1.08 | -7.6% (inactive)
